Measurements as given in PubChem BioAssay (Tox21).
Active and inactive are the calls of the source. A call without a number means that no potency is given here. Calls come from the whole dose curve; as a rule, active = well fitted curve in the direction sought with a large enough effect in the repeat runs; inconclusive = weak or mixed curves; inactive = flat fitted curve, though single readings scatter. Positions of bridges follow the written chain, without caps; N, C: chain ends. Non-standard residues stand in square brackets, D forms with d. Residues, ends and D or L forms follow the SMILES beside them. *: point of attachment. X2 = CC[C@H](C)CCCCC(=O)*; Dab = NCC[C@H](N)C(=O)O

Test: qHTS assay to test for compound auto fluorescence at 535 nm (green) in HepG2 cell free culture (AID 720686)
Details: Cell-free medium, green autofluorescence 485/535 nm; series mostly up to 46 µM
Excerpt: U.S. Tox21 Program National Center for Advancing Translational Sciences [NCATS] NIH Chemical Genomics Center [NCGC] U.S. Environmental Protection Agency [EPA] National Institutes of Environmental Health Sciences [NIEHS] National Toxicology Program [NTP] U.S. Food and Drug Administration [FDA] Tox21 Assay Overview: Compound auto fluorescence often interferes with screening of the compound library against various biological targets and signaling pathways. Some of these compounds may have fluorophoric properties. Such properties may interfere with the assay outputs resulting in false positives and/or negatives. To decrease such complications and ensure the compound activities are relevant in terms of biological response, the Tox21 10K compound library was screened for auto fluorescence. From the fluorophores used as reporter signals in our screening assays, the auto fluorescence equivalencies of compounds against three fluorophores have been evaluated: Triamterene, Fluorescein and Rose Bengal sodium for blue, green and red fluorescence, respectively. The fluorescence intensities were measured using Excitation/Emission wavelengths at 405/460nm, 485/535nm and 540/590nm for blue, green and red labels, respectively. This assay includes the green fluorescence data.
Tox21 Assay Protocol Summary: 5 uL of culture medium (MEM containing 10% FBS) per well was dispensed into black wall/clear bottom 1536-well plates using a Multidrop Combi Dispenser (ThermoFisher Scientific, Waltham, MA). After 23 nL compound or DMSO vehicle was transferred into assay plate by a pintool work station (Kalypsys, San Diego, CA), fluorescence intensities in the assay plates were measured by an Envision (PerkinElmer, Shelton, CT) plate reader using three labels for measuring blue, green and red fluorescence at […] 460, 535 and 590nm respectively.

Q: With `CS(=O)(=O)c1ccc(C2=C(c3ccccc3)C(=O)OC2)cc1` as the molecule, how does the Potency read?
A: Its Potency is “inactive”.

Q: With `CN1CCC(CN2c3ccccc3Sc3ccccc32)C1` (stereo not given) as the molecule, how does the Potency read?
A: The Potency was “inactive”.

Q: For `CC(O)[C@H]1CC[C@H]2[C@@H]3CC[C@@H]4C[C@@H](O)CC[C@]4(C)[C@H]3CC[C@]12C` (stereo not given in full), which Potency is on record?
A: The Potency was “inactive”.

Q: Which Potency does the source give for `C=C1CC[C@H](O)CC1=C/C=C1\CCC[C@]2(C)[C@@H]([C@H](C)CCCC(C)(C)O)CC[C@@H]12` here?
A: Its Potency is “inactive”.

Q: Which Potency does the source give for `CC[C@@]1(O)C(=O)OCc2c1cc1n(c2=O)Cc2cc3c([N+](=O)[O-])cccc3nc2-1` here?
A: Its Potency is “inactive”.

Q: For `CN(C)C=Nc1c(I)cc(I)c(CCC(=O)O)c1I`, which Potency is on record?
A: The Potency was “inactive”.

Q: With `C=C1CC[C@H](O)CC1=C/C=C1\CCC[C@]2(C)[C@@H]([C@H](C)CC[C@@H](O)C(C)(C)O)CC[C@@H]12` as the molecule, how does the Potency read?
A: The Potency was “inactive”.

Q: With `C=Cc1c(C)c2cc3nc(cc4[nH]c(cc5nc(cc1[nH]2)C(C)=C5CCC(=O)OC)c(CCC(=O)O)c4C)[C@@]1(C)C3=CC=C(C(=O)OC)[C@H]1C(=O)OC` as the molecule, how does the Potency read?
A: The Potency was “inactive”.

Q: With `NCCC[C@H](N)C(=O)O` as the molecule, how does the Potency read?
A: The Potency was “inactive”.

Q: Which Potency does the source give for `O=C(Cc1cccs1)N[C@@H]1C(=O)N2C(C(=O)[O-])=C(C[n+]3ccccc3)CS[C@H]12` here?
A: Its Potency is “inactive”.

Q: Which Potency does the source give for `C#C[C@]1(O)CC[C@H]2[C@@H]3CCC4=CCCC[C@@H]4[C@H]3C(=C)C[C@@]21CC` here?
A: Its Potency is “inactive”.

Q: Which Potency does the source give for `CC(C)(CO)[C@@H](O)C(=O)NCCC(=O)NCCSSCCNC(=O)CCNC(=O)[C@H](O)C(C)(C)CO` here?
A: The Potency was “inactive”.

Q: Which Potency does the source give for `CO[C@@H]1[C@@H](O[C@@H]2O[C@H](C)[C@@H](O[C@H]3C[C@@](C)(O)[C@@H](OC(=O)CC(C)C)[C@H](C)O3)[C@H](N(C)C)[C@H]2O)[C@@H](CC=O)C[C@@H](C)[C@@H](O)/C=C/C=C/C[C@@H](C)OC(=O)C[C@H]1O` here?
A: Its Potency is “inactive”.

Q: Which Potency does the source give for `CCCCCCCCCCCCCCCC(=O)OCCC1CCN(CCCN2c3ccccc3Sc3ccc(S(=O)(=O)N(C)C)cc32)CC1` here?
A: Its Potency is “inactive”.

Q: Which Potency does the source give for `N=C(N)c1ccc(OCCCOc2ccc(C(=N)N)cc2Br)c(Br)c1` here?
A: Its Potency is “inactive”.

Q: With `Cc1nc(NS(=O)(=O)c2ccc(N)cc2)nc(C)c1Br` as the molecule, how does the Potency read?
A: The Potency was “inactive”.

Q: Which Potency does the source give for `CCc1ccc2c(c1)N(CC(C)CN(C)C)c1ccccc1S2` (stereo not given) here?
A: Its Potency is “inactive”.

Q: Which Potency does the source give for `S=C=Nc1ccc(N=C=S)cc1` here?
A: The Potency was “inactive”.

Q: Which Potency does the source give for `OC1OC[C@@H](O)[C@H](O)[C@@H]1O` (stereo not given in full) here?
A: The Potency was “inactive”.

Q: For `S=C1SCN(Cc2ccccc2)CN1Cc1ccccc1`, which Potency is on record?
A: The Potency was “inactive”.

Q: With `CO[C@H]1C[C@H](O[C@H]2[C@H](C)[C@@H](O[C@@H]3O[C@H](C)C[C@H](N(C)C)[C@H]3OC(C)=O)[C@@H](C)C[C@]3(CO3)C(=O)[C@H](C)[C@@H](OC(C)=O)[C@@H](C)[C@@H](C)OC(=O)[C@@H]2C)O[C@@H](C)[C@@H]1OC(C)=O` as the molecule, how does the Potency read?
A: The Potency was “inactive”.

Q: With `CCC(Cc1c(I)cc(I)c(O)c1I)C(=O)O` (stereo not given) as the molecule, how does the Potency read?
A: The Potency was “inactive”.

Q: For `O=C(OC1C[C@@H]2CC3C[C@H](C1)N2CC3=O)c1c[nH]c2ccccc12` (stereo not given in full), which Potency is on record?
A: The Potency was “inactive”.

Q: Which Potency does the source give for `Cc1c(N)nc(C(CC(N)=O)NCC(N)C(N)=O)nc1C(=O)NC(C(=O)NC(C)C(O)C(C)C(=O)NC(C(=O)NCCc1nc(-c2nc(C(=O)NCCCN[C@@H](C)c3ccccc3)cs2)cs1)C(C)O)C(O[C@@H]1O[C@@H](CO)[C@@H](O)[C@H](O)[C@@H]1O[C@H]1O[C@H](CO)[C@@H](O)[C@H](OC(N)=O)[C@@H]1O)c1cnc[nH]1` (stereo not given in full) here?
A: The Potency was “inactive”.

Q: Which Potency does the source give for `O=C(Cn1c(=O)sc2ccc(Cl)cc21)N1CCN(CCO)CC1` here?
A: The Potency was “inactive”.

Q: For `CCOC(=O)[C@@H](N)CS`, which Potency is on record?
A: The Potency was “inactive”.

Q: With `O=C(O[C@H]1CN2CCC1CC2)N1CCc2ccccc2[C@@H]1c1ccccc1` as the molecule, how does the Potency read?
A: Its Potency is “inactive”.

Q: Which Potency does the source give for `CC(C)(C)CC(=O)OCC(=O)[C@@]12OC(C)(C)O[C@@H]1C[C@H]1[C@@H]3CCC4=CC(=O)C=C[C@]4(C)[C@@]3(F)[C@@H](O)C[C@@]12C` here?
A: Its Potency is “inactive”.

Q: Which Potency does the source give for `CC[C@H](C)CCCCC(=O)N[C@@H](CCN)C(=O)N[C@H](C(=O)N[C@@H](CCN)C(=O)N[C@H]1CCNC(=O)[C@@H]([C@H](C)O)NC(=O)[C@H](CCN)NC(=O)[C@H](CCN)NC(=O)[C@H](CC(C)C)NC(=O)[C@@H](CC(C)C)NC(=O)[C@H](CCN)NC1=O)[C@@H](C)O` (X2-[Dab]T[Dab][Dab][Dab][dL]L[Dab][Dab][dT]; lactam 4-C) here?
A: The Potency was “inactive”.

Q: With `CC(C)CN(C[C@@H](O)[C@H](Cc1ccccc1)NC(=O)O[C@@H]1CCOC1)S(=O)(=O)c1ccc(N)cc1` as the molecule, how does the Potency read?
A: The Potency was “inactive”.

Q: With `CCCCCCCCCCCCCCCCCCCCCCO` as the molecule, how does the Potency read?
A: Its Potency is “inactive”.

Q: Which Potency does the source give for `Nc1ncnc(Nc2ccc(Cl)cc2)n1` here?
A: Its Potency is “inactive”.

Q: For `CC(O)[C@@H]1NC(=O)[C@H](Cc2ccccc2)NC(=O)[C@H](C(C)O)NC(=O)[C@H](CCCCN)NC(=O)[C@H](Cc2c[nH]c3ccccc23)NC(=O)[C@H](Cc2ccccc2)NC(=O)[C@H](Cc2ccccc2)NC(=O)[C@H](CC(N)=O)NC(=O)[C@H](CCCCN)NC(=O)[C@@H](NC(=O)CNC(=O)[C@H](C)N)CSSC[C@@H](C(=O)O)NC(=O)[C@H](CO)NC1=O` (stereo not given in full), which Potency is on record?
A: The Potency was “inactive”.

Q: Which Potency does the source give for `COCC1=C(C(=O)OC(C)OC(=O)OC(C)C)N2C(=O)[C@@H](NC(=O)/C(=N\OC)c3csc(N)n3)[C@H]2SC1` (stereo not given in full) here?
A: Its Potency is “inactive”.

Q: For `CCN1C(=O)NC(c2ccccc2)C1=O` (stereo not given), which Potency is on record?
A: Its Potency is “inactive”.

Q: For `CC(C)c1nc(N(C)S(C)(=O)=O)nc(-c2ccc(F)cc2)c1/C=C/C(O)CC(O)CC(=O)O` (stereo not given), which Potency is on record?
A: The Potency was “inactive”.

Q: Which Potency does the source give for `CC1=C(/C=C/C(C)=C/C=C/C(C)=C/C(=O)Oc2c(C)c(C)c3c(c2C)CC[C@@](C)(CCC[C@H](C)CCC[C@H](C)CCCC(C)C)O3)C(C)(C)CCC1` here?
A: The Potency was “inactive”.

Q: Which Potency does the source give for `CCCC(=O)O[C@]1(C(=O)COC(C)=O)CC[C@H]2[C@@H]3C[C@H](F)C4=CC(=O)C=C[C@]4(C)[C@@]3(F)[C@@H](O)C[C@@]21C` here?
A: The Potency was “inactive”.

Q: Which Potency does the source give for `O=C[C@H](O)[C@@H](O)[C@H](O[C@H]1O[C@H](CO)[C@@H](O[C@H]2O[C@H](CO)[C@@H](O)[C@H](O)[C@H]2O)[C@H](O)[C@H]1O)[C@H](O)CO` here?
A: Its Potency is “inactive”.

Q: For `CCNC(=O)[C@@H]1CCCN1C(=O)[C@H](CCCN=C(N)N)NC(=O)[C@H](CC(C)C)NC(=O)[C@@H](CC(C)C)NC(=O)[C@H](Cc1ccc(O)cc1)NC(=O)[C@H](CO)NC(=O)[C@H](Cc1c[nH]c2ccccc12)NC(=O)[C@H](Cc1cnc[nH]1)NC(=O)[C@@H]1CCC(=O)N1`, which Potency is on record?
A: Its Potency is “inactive”.
